In the supplement of paper PMC6555819:

Assays:
Assay in all cases: PBM binding z-score (relative to random genomic background probes); higher = stronger binding; sequences stand for … in GC…GCGATTGACAGCGTAGAATGAAGG
[1] = test system: FXR:RXRa (NR concentration 270 nM, RXRa partner concentration 90 nM)
How it was run: (§1)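 Binding z-scores take random background probes as their reference. They come from custom Agilent 4×180K protein-binding microarrays incubated 1 h with ligand-free nuclear receptor dimers, with antibodies against each partner (one per run) detecting binding. Scanned fluorescence was regression-normalized.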

[2] = test system: LXRa:RXRa (NR concentration 270 nM, RXRa partner concentration 90 nM)
How it was run: as §1

[3] = test system: LXRa homodimer (NR concentration 270 nM)
How it was run: as §1

[4] = test system: LXRb:RXRa (NR concentration 270 nM, RXRa partner concentration 90 nM)
How it was run: as §1

[5] = test system: LXRb homodimer (NR concentration 270 nM)
How it was run: as §1

[6] = test system: PPARa:RXRa (NR concentration 270 nM, RXRa partner concentration 90 nM)
How it was run: as §1

[7] = test system: PPARg:RXRa (NR concentration 180 nM, RXRa partner concentration 90 nM)
How it was run: as §1

[8] = test system: PPARg:RXRa 270nM:90nM, anti-RXR (NR concentration 270 nM, RXRa partner concentration 90 nM)
How it was run: as §1

[9] = test system: PPARg:RXRa 30nM:10nM, anti-RXR (NR concentration 30 nM, RXRa partner concentration 10 nM)
How it was run: as §1

[10] = test system: PPARg:RXRa 90nM:30nM, anti-RXR (NR concentration 90 nM, RXRa partner concentration 30 nM)
How it was run: as §1

[11] = test system: PPARg:RXRa DBDmut IVT, anti-RXR (DBD mutation: RXRa K156A/R161A, NR concentration 270 nM, RXRa partner concentration 90 nM)
How it was run: as §1

[12] = test system: PPARg:RXRa IVT, anti-PPARg (NR concentration 270 nM, RXRa partner concentration 90 nM)
How it was run: as §1

[13] = test system: PPARg DBDmut:RXRa IVT, anti-PPARg (DBD mutation: PPARg1 K132A/R137A, NR concentration 270 nM, RXRa partner concentration 90 nM)
How it was run: as §1

[14] = test system: PPARg DBDmut IVT, anti-PPARg (DBD mutation: PPARg1 K132A/R137A, NR concentration 270 nM)
How it was run: as §1

[15] = test system: PPARg homodimer (NR concentration 180 nM)
How it was run: as §1

[16] = test system: PXR:RXRa (NR concentration 270 nM, RXRa partner concentration 90 nM)
How it was run: as §1

[17] = test system: PXR homodimer (NR concentration 270 nM)
How it was run: as §1

[18] = test system: RARa:RXR (NR concentration 270 nM, RXRa partner concentration 90 nM)
How it was run: as §1

[19] = test system: RARa homodimer (NR concentration 270 nM)
How it was run: as §1

[20] = test system: RARb:RXRa (NR concentration 270 nM, RXRa partner concentration 90 nM)
How it was run: as §1

Row | Sequence | PBM binding z-score [1] | PBM binding z-score [2] | PBM binding z-score [3] | PBM binding z-score [4] | PBM binding z-score [5] | PBM binding z-score [6] | PBM binding z-score [7] | PBM binding z-score [8] | PBM binding z-score [9] | PBM binding z-score [10] | PBM binding z-score [11] | PBM binding z-score [12] | PBM binding z-score [13] | PBM binding z-score [14] | PBM binding z-score [15] | PBM binding z-score [16] | PBM binding z-score [17] | PBM binding z-score [18] | PBM binding z-score [19] | PBM binding z-score [20]
1 | TGATATAGGTAAATGCTAGGTGAAAGTCCGATCT | 0.297 | 0.127 | 0.0779 | -0.0435 | -0.105 | 1.62 | 1.45 | 1.84 | 1.05 | 1.44 | 4.45 | 3.66 | 0.978 | 0.956 | 0.829 | -0.09 | 0.293 | 0.178 | 1.15 | 0.212
2 | TCTTGTAGATCAGCAGGGTAAGAAAGCTGGCCAA | -0.168 | -0.124 | -0.627 | -0.0454 | -0.559 | 0.26 | -0.512 | 1.17 | 2.55 | 1.82 | 1.81 | 0.207 | -0.22 | -0.694 | -0.287 | 0.0405 | -0.245 | 0.188 | -0.0241 | -0.199
3 | TCTTGTAGATCAATAGAGGCTAAGAAAGTGCGCT | 0.509 | 0.411 | -0.573 | 0.151 | -0.421 | 0.411 | -0.238 | 0.977 | 2.4 | 1.84 | 1.51 | 0.473 | 0.414 | 0.266 | 0.0391 | 0.573 | 0.17 | 0.468 | -0.133 | 0.203
4 | ACTATTGGTTGACTTAGGGCAACCGATACGACGC | 0.0585 | 0.381 | -0.0343 | 0.201 | 0.546 | 0.0767 | 0.718 | 0.153 | 0.181 | 0.103 | -0.408 | 0.507 | 0.7 | 0.813 | -0.419 | 0.245 | -0.0405 | 0.77 | -0.0341 | 0.653
5 | GCTGCTAGGTCAGGTTGGTTAGCTAACGGGTACG | 1.06 | 0.689 | -0.475 | 0.322 | -0.199 | 1.24 | 0.149 | 0.709 | -0.629 | 0.079 | 3.18 | 1.92 | -0.902 | -0.404 | 0.608 | 0.32 | -0.467 | 0.712 | -0.719 | 3.07
6 | CAAACTAGGTCACCGAGGTCAAAGTCCGTGCGTA | 7 | 6.22 | 5.91 | 5.75 | 1.25 | 6.56 | 10.2 | 8.39 | 6.43 | 8.33 | 8.69 | 9.03 | 4.5 | 2.89 | 5.36 | 6.93 | 12.2 | 7.45 | 1.57 | 5.18
7 | ATCTCTAGGTAAAGATAGTTCATTGAATGCAAAT | 0.585 | 5.32 | 1.71 | 1.59 | 0.747 | 1.36 | 1.11 | 0.714 | 0.293 | 0.846 | 1.7 | 1.76 | 1.3 | 1.29 | 0.829 | 2.33 | 1.98 | 1.25 | 1.34 | 1.06
8 | CATACAGGGTCAGCTAGGCCAGAATAGGGACGGC | 4.83 | 3.22 | -0.0324 | 2.38 | -0.0852 | 4.55 | 3.66 | 3.09 | 0.879 | 2 | 0.915 | 2.41 | 0.965 | 0.203 | 0.999 | 2.22 | 0.0161 | 2.91 | 0.818 | 4.16
9 | TCATATAGGAAAAAGGTGAAAGTCGGTGTGGTAA | 1.37 | 1.47 | -0.216 | 1.38 | -0.0192 | 2.87 | 3.05 | 5.37 | 5.19 | 5.73 | 2.92 | 1.79 | 1.1 | 0.104 | 1.49 | 0.859 | 0.327 | 1.63 | 1.43 | 1.57
10 | TGAATGAGGTTATAATATCAGGGAACGTTGCAAA | 1.4 | 1.31 | 0.0955 | 1.38 | 0.0343 | 2.68 | 1.29 | 1.62 | 0.724 | 1.25 | 0.771 | 1.75 | 1.25 | 0.939 | 0.756 | 1.08 | 0.111 | 1.59 | 0.0682 | 1.08
11 | GCTTACGGGTCAATGGTTATAGCATGAATAGAAT | 4.8 | 2.75 | -0.289 | 2.89 | 0.196 | 4.78 | 4.3 | 4.54 | 1.86 | 3.57 | 3.66 | 3.16 | 0.504 | 0.889 | 1.06 | 2.21 | 0.167 | 3.03 | 0.149 | 3.43
12 | TTACCAAGGTTAGCTGAGGTCGTTGATCCAACTC | 2.11 | 4.83 | 0.313 | 2.51 | -0.743 | 2.24 | -0.0441 | 0.6 | 0.0802 | 0.486 | 0.191 | 0.594 | -0.413 | -0.849 | 0.103 | 5.71 | 1.46 | 2.83 | -0.023 | 2.1
13 | TCTTGTAGATCAGCAGGATAAGAAAGCTGGCCAA | -0.292 | -0.433 | -0.526 | -0.411 | -0.635 | 0.0173 | -0.182 | 1.01 | 2.37 | 1.45 | 1.55 | 0.124 | 0.2 | -0.242 | -1.15 | -0.413 | -0.584 | -0.151 | -0.239 | -0.505
14 | ATCTCTAGGTAACAAGTTCAGTCAAAGAGAGGAC | 0.865 | 0.77 | 0.75 | 0.867 | 0.743 | 1.5 | 1.4 | 2.12 | 1.16 | 1.85 | 3.46 | 2.97 | 1.25 | 1.27 | 1.63 | 1.77 | 2.04 | 1.1 | 1.66 | 1.62
